According to PubChem BioAssay:
Entries with a potency or affinity are not part of this list. The source made the active and inactive calls. Cut-off not given; nearly all actives show IC50 up to about 0.98 µM.

What follows are compounds tested against Calcium-dependent protein kinase 1 (Plasmodium falciparum (isolate 3D7)) (UniProt P62344) (assay: PfCDPK1 kinase inhibitors, biochemical, TCAMS library (AID 1159585;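 further: inhibitors leave more ATP so luminescence rises with inhibition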)). Conditions: recombinant PfCDPK1, Kinase-Glo ATP depletion luminescence.
Calcium-dependent protein kinase 1 (Plasmodium falciparum (isolate 3D7)), sequence (P62344 whole entry, looked up): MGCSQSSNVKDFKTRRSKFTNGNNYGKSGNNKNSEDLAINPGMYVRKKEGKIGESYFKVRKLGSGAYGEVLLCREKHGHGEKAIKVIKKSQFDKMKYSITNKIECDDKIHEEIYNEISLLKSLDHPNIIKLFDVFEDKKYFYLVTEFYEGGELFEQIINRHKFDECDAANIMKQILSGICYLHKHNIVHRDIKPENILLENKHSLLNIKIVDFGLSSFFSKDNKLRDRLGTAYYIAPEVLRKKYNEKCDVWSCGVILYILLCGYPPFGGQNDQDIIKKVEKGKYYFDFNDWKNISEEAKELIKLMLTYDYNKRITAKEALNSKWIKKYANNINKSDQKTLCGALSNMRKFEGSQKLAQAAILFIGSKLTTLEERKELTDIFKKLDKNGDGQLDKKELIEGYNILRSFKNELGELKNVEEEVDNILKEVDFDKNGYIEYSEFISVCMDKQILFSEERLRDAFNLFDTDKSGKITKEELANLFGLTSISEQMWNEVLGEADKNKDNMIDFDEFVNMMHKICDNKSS

outcome, inactive:
c1cc(CN2CCCCC2)cc(-c2csc(-c3nc4ccccc4[nH]3)c2)c1
CC(=NNC(=S)NCCc1ccccc1)c1ccccn1
CN1CCCC(CN2CCN(Cc3cccc(-c4ccc(-c5nc6ccccc6[nH]5)s4)c3)CC2)C1 (stereo not given)
CN1CCN(c2ccc3nc(-c4ccc5nc(-c6ccc(O)cc6)[nH]c5c4)[nH]c3c2)CC1
CCOc1ccc2c(NN=Cc3ccccc3OC)cc(C)nc2c1
CO/C(=C\C=C\c1cc2cc(Cl)c(Cl)cc2[nH]1)C(=O)Nc1ccc(NCCN(C)C)nc1
CCN(CC)CCN(Cc1ccc(-c2ccc(C(F)(F)F)cc2)cc1)C(=O)Cn1c(CCc2cc(F)ccc2F)nc(=O)c2ccccc21
Nc1ncc(-c2ccccc2)cc1-c1cccc2ncccc12
Cc1nc(-c2cccc(Nc3nccc(NCC(O)c4cccc(F)c4)n3)c2)cs1 (stereo not given)
Cc1cnc(Nc2ccccc2)nc1NCCC(=O)Nc1ccccc1
Cc1cccc2[nH]c(-c3cccc(-c4cccc(NC(=O)C(C)CN5CCN(C)CC5)c4)c3)nc12 (stereo not given)
O=C(Nc1ccc(NC2=NCCN2)cc1)c1ccc(C(=O)Nc2ccc(NC3=NCCN3)cc2)cc1
Cc1onc(-c2ccccc2)c1-c1nc(NCc2ccccc2Cl)no1
O=C(NCc1ccccc1)c1nn(CCCN2CCC(N3CCCC3)CC2)cc1-c1ccc(Cl)c(Cl)c1
O=C(Cc1cccc(Cl)c1)N1CCc2cc3nccc(N4CCN5CCC[C@H]5C4)c3cc21
Cn1cncc1C(=O)Nc1cccc(-c2ccc(-c3nc4ccccc4[nH]3)cc2)c1
CNS(=O)(=O)Cc1ccc(Nc2nccc(Nc3cccc4c3cnn4C(=O)Nc3ccccc3)n2)cc1
Cc1nc(N)nc(N)c1-c1ccc(Br)c([N+](=O)[O-])c1
O=C(Nc1ccc(Cl)cc1)c1ccc(CN2CCCN(CC3CCCCC3)CC2)cc1
CCNc1cc(C(=O)N[C@@H](Cc2ccccc2)[C@H](O)CN[C@H](C)C(C)(C)C)cc(N2CCCCS2(=O)=O)c1
CC(=O)Nc1cccc(-c2cnc(N)c3cc(-c4ccc5c(c4)OCO5)ccc23)c1
CCCCCCCN1CC[C@@H](CCCc2ccnc3ccc(OCCC4CCNCC4)cc23)[C@@H](CC)C1
CC1(C)N=C(N)N=C(N)N1OCCSCc1cc(Cl)sc1Cl
Cc1cc(N[C@@H](CC(C)C)C(=O)Nc2ccccc2)nc(NCCc2ccccc2)n1
CN1CCN(CCCN(Cc2csc(-c3ccc(CNCc4ccccc4)cc3)n2)C(=O)c2cc(F)cc(F)c2)CC1
COCCN1CCC(CNCC(C)(C)c2nc(-c3ccc(Cl)c(O)c3)c(-c3ccncc3)[nH]2)CC1
O=C(NC1CCN(CCC(NC(=O)c2ccccc2)c2ccc(Cl)c(Cl)c2)CC1)c1ccc(Cl)cc1 (stereo not given)
O=C(NCc1cccs1)[C@H](Cc1ccccc1)Nc1ccnc(NCC2CCCCC2)n1
c1cc(Nc2nc(-c3ccc(-c4csc(Nc5ccncc5)n4)cc3)cs2)ccn1
C=CCN(c1ccc(OC)cc1)S(=O)(=O)c1ccc(Cl)c(C(=O)Nc2cccc(C#N)c2)c1
Cn1cncc1C(=O)Nc1cccc(-c2ccc(-c3nc4ccccc4[nH]3)s2)c1
c1ccc2c(CNc3nc(NCC4CCCCC4)nc4nc[nH]c34)cccc2c1
CCC1N=C(N)N=C(N)N1OCc1cccc2ccccc12 (stereo not given)
CC(C)c1ccc(CN2CCCCC(NC(=O)c3cc(-c4cccc(F)c4)cs3)C2)cc1 (stereo not given)
COc1cc(C2CCN(CCCCNC(=O)c3ccc(NC(=O)c4ccc(Cl)c(Cl)c4)cc3)CC2)ccc1OC(C)C
CN(C)CC(=O)NCC(NCCCNc1cc(=O)c2ccccc2[nH]1)c1cc(Br)cc(Br)c1 (stereo not given)
COc1cc(Cc2cnc(N)nc2N)ccc1OCC(=O)Nc1ccc(C)cc1
CCOc1c(CNCCCNc2cc(=O)c3ccccc3[nH]2)cc(I)cc1OC
COC(=O)Nc1cc(C(F)(F)F)ccc1N1CCCC(NS(=O)(=O)c2ccc(C(C)(C)C)cc2)C1 (stereo not given)
CCCCCCCN1CC[C@@H](CCC(O)c2ccnc3ccc(OC)cc23)[C@@H](CC)C1 (stereo not given in full)
